This note sets out measurements from PubChem BioAssay (NCI).

About 83,000 compounds went through this panel and 20% of them were active in at least one assay; those are over-represented in the sample as a whole.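 Testing used 96-well plates and a 48-hour single-concentration exposure. Example: -40 means 40% of the starting cells died.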 Values without a mark were called inactive. The source made the active and inactive calls. The calls were made as follows: active = growth percent below 10; inactive = the rest.

In the test the test system is UACC-257 melanoma. In words: NCI-60 one-dose screen, 48 h (100 = growth as untreated, 0 = no growth, -100 = all killed). As to conditions: 10 µM.
With `COc1cc(C2=NN(C(C)=O)C(c3ccc(N4CCOCC4)cc3)C2)cc(OC)c1OC` (stereo unspecified), the growth is 103%.

Take `COc1ccc([C@H]2c3[nH]c4ccccc4c3C[C@@H]3C(=O)N(C4CCN(Cc5ccccc5)CC4)CC(=O)N23)c(OC)c1`: the growth was 94.5%.

Turning to `COc1ccc([C@H]2[C@H](O)C(=O)N2c2cc(OC)c(OC)c(OC)c2)cc1Cl`, the growth was 40.8%.

In the case of `COc1ccc(/C=C/C(=O)c2nnn(-c3ccc(C(=O)O)cc3)c2C)cc1OC`, the growth was 97%.

On to `O=[N+]([O-])c1ccc(-c2nnc(SCc3ccc(O)c4ncccc34)n2-c2ccccc2)cc1`, for which the growth was 42.5%.

Turning to `O=C(NCCCNc1cc(-c2cn(-c3ccccc3)nc2-c2cccc(O)c2)ccn1)Nc1cccc(C(F)(F)F)c1`, the growth is 21.1%.

Take `CC(C)C(=O)Nc1ccc(-c2nc(-c3cccc(O)c3)c(-c3ccnc(Br)c3)[nH]2)cc1`: the growth was 52.7%.

Take `Cc1cc(F)cc(NS(=O)(=O)c2ccc(-c3cnc(C4CC4)o3)cc2)c1`: the growth was 59.1%.

`CCOC(=O)c1c(NCC(=O)Nc2cccc(Cl)c2)sc2c1CCCC2`: the growth is 99.1%.

In the case of `O=S(=O)(Nc1cc(Cl)cc(Cl)c1)c1ccc(-c2cnc(C3CC3)o2)cc1`, the growth was 75.1%.

As for `CCOC(=O)Nc1cccc(-n2cnc3cc(-c4ccc(O)cc4)ccc32)c1`, the growth was 83.6%.

As for `Cc1nn(-c2ccc(Cl)cc2)c(C)c1N=Nc1ccc2oc(=O)ccc2c1`, the growth was 94.6%.

For the compound `O=C(NCCNc1cc(-c2cn(-c3ccccc3)nc2-c2cccc(O)c2)ccn1)Nc1ccc(Cl)c(C(F)(F)F)c1`, the growth was 89.6%.

Regarding `CN(c1ccc(Br)cc1)S(=O)(=O)c1ccc(-c2cnc(C3CC3)o2)cc1`, the growth is 67.3%.

Take `CCCC(=O)NC(c1cccnc1)c1cc(Cl)c2cccnc2c1O` (stereo unspecified): the growth is 34.9%.

For the compound `Nc1nc(-c2cccc([N+](=O)[O-])c2)c(N=Nc2ccccc2[N+](=O)[O-])s1`, the growth was 103%.

As to `C/C(=N\NC(=O)CSc1nc2sc3c(c2c(=O)n1-c1ccccc1)CCC(C)C3)c1ccc(Cl)cc1` (stereo unspecified), the growth is 75%.

For `C#C[C@]1(O)CC[C@H]2[C@@H]3CC=C4c5sc(Nc6nc(C)cc(OC)n6)nc5CC[C@]4(C)[C@H]3CC[C@@]21C`, the growth was 46.1%.

As for `CN1CCN(c2ccc(NC(=O)Nc3ccc4c(ccn4-c4cccc(C(N)=O)n4)c3)cc2C(F)(F)F)CC1`, the growth is -14% (active).

As for `COc1ccc(NS(=O)(=O)c2ccc(-c3cnc(C4CC4)o3)cc2)cc1Cl`, the growth is 66.9%.

With `CC1OC(O[C@@H]2C(O)C(CO)OC(O[C@H]3COC(O[C@H]4CC[C@]5(C)[C@H]6CC[C@]78OC[C@@]9(CC[C@](C)(C=O)C[C@H]97)[C@H](O)C[C@@]8(C)[C@]6(C)CC[C@H]5C4(C)C)[C@@H](OC4OC(CO)[C@@H](O)[C@@H](O)[C@@H]4O)[C@@H]3O)[C@H]2OC2OC[C@@H](O)[C@@H](O)[C@@H]2O)[C@@H](O)[C@@H](O)[C@H]1O` (stereo partly specified), the growth is -78% (active).

Take `COc1ccc(-c2ccc3c4c(cccc24)C(=O)N(N2C(=O)c4cccc5cccc(c45)C2=O)C3=O)cc1`: the growth is 105%.

For the compound `N#Cc1c(NC(=O)c2ccc(F)c(Cl)c2)sc2c1CCC(=O)C2`, the growth is 2.11% (active).

As for `Nc1ccc(-c2nnc(SCc3ccc(O)c4ncccc34)o2)cc1`, the growth is -20.4% (active).

Take `IP(CCCCCCCCCCSc1n(Cc2ccc3ccccc3c2)c(-c2ccccc2)c(-c2ccccc2)[n+]1Cc1ccc2ccccc2c1)(c1ccccc1)(c1ccccc1)c1ccccc1`: the growth was -55.8% (active).

With `Cc1cc(Cl)cc(NS(=O)(=O)c2ccc(-c3cnc(C4CC4)o3)cc2)c1`, the growth was 68.2%.

Regarding `COc1cc(/C=N/n2cnc3oc(-c4ccccc4)cc3c2=N)cc(CN2CCCCC2)c1O`, the growth is -27% (active).

As to `CCOC(=O)c1c(NC(=O)c2ccc(C(C)(C)C)cc2)sc2cc(OCCN3CCCCC3)ccc12`, the growth was 100%.

`NS(=O)(=O)Oc1ccc2nc(Nc3ccc(F)c(F)c3)ccc2c1`: the growth was 104%.

Take `CC(=O)c1sc(Nc2cccc(Nc3nc(C)c(C)s3)c2)nc1C`: the growth is 88.7%.

On to `CCCCCCNC(=O)Oc1ccc(/C(=C(\C)c2ccc(OC)cc2)c2ccc(OCCN(C)C)cc2)cc1`, for which the growth is 9.83% (active).

In the case of `Cc1cccc(NC(c2cc3cccc4ccc5cccc2c5c43)c2nnnn2C(C)(C)C)c1C` (stereo unspecified), the growth is 94%.

For `CCOC(=O)c1c(NCC(=O)Nc2cccc([N+](=O)[O-])c2)sc2c1CCCC2`, the growth is -27% (active).

On to `O=c1oc2ccc(-c3ccc(F)cc3F)cc2c(=O)n1-c1ccc(F)c(F)c1`, for which the growth is -14.9% (active).

As to `Brc1cccc(/C=N/Nc2nc(N/N=C/c3cccc(Br)c3)nc(N3CCOCC3)n2)c1`, the growth is 35.9%.

In the case of `N#C/C(=C\c1ccc2ccccc2c1)C(=O)Nc1sc2c(c1C#N)CCC2`, the growth is 108%.
